Experimental data published in PubChem BioAssay (EPA / NIEHS).
Records with an inconclusive call do not appear. Some compounds were tested as several samples or in several runs, with calls that do not always agree. Activity calls are given as the source filed them. The calls were made as follows: active = hit-call score of the fitted dose curve at least 0.9, where 1 is the maximum; inconclusive = response in the unintended direction; inactive = score below 0.9.

Test system: zebrafish Estrogen Receptor (ESR2A), gene 317734
Experiment: ATG_zfER2a_XSP1: Attagene TRANS-FACTORIAL Multi-Species (XSP1) HepG2 Assay for zebrafish Estrogen Receptor (ESR2A) (AID 2283778)
Method in brief: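 HepG2 cells transiently transfected with GAL4-UAS reporter units driven by a zebrafish ESR2A–Gal4 chimera; 24 h compound exposure with 3 nM 6-alpha-fluorotestosterone present. Reporter mRNA measured by RT-PCR with fluorescent capillary electrophoresis, fitted positive versus DMSO.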

Compound | outcome | AC50
CC(C)(c1cc(Br)c(O)c(Br)c1)c1cc(Br)c(O)c(Br)c1 | inactive | –
Cc1c2ccccc2c(C)c2c1ccc1ccccc12 | – | 15700 nM (active)
C[C@]12CC[C@@H]3c4ccc(O)cc4CC[C@H]3[C@@H]1CCC2=O | – | 3.83 nM (active)
CC/C(=C(/CC)c1ccc(O)cc1)c1ccc(O)cc1 | – | 0.0485 nM (active)

Molecular target: chicken Estrogen Receptor (ESR1), ESR1 (gene 396099) (UniProt P06212)
Experiment: ATG_chERa_XSP1: Attagene TRANS-FACTORIAL Multi-Species (XSP1) HepG2 Assay for chicken Estrogen Receptor (ESR1) (AID 2283779)
Method in brief: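 HepG2 cells transiently transfected with GAL4-UAS reporter units for chimeric chicken ERα-Gal4, dosed 24 h with 3 nM 6-alpha-fluorotestosterone present. Reporter mRNA by RT-PCR and capillary electrophoresis; gain-of-signal fit versus DMSO.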

Sequence of chicken Estrogen Receptor (ESR1), ESR1 (gene 396099) (P06212 whole entry, looked up): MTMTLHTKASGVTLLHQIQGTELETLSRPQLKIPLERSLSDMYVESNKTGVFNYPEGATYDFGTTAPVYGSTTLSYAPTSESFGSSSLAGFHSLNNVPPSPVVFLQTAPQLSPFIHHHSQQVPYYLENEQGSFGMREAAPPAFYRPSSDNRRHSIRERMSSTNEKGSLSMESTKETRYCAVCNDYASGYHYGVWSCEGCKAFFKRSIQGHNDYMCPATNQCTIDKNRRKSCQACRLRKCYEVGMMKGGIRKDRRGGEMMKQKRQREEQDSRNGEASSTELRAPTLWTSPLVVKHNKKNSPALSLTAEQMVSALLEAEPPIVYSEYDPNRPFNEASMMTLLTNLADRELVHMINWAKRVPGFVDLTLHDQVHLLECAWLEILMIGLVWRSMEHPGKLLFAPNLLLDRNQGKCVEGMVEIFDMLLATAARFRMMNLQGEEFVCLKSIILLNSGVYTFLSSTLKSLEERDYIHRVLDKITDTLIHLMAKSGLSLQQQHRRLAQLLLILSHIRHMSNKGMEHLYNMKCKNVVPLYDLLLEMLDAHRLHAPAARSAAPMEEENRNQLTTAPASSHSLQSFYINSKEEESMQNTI

Compound | outcome | AC50
CC(C)(c1cc(Br)c(O)c(Br)c1)c1cc(Br)c(O)c(Br)c1 | inactive | –
Cc1c2ccccc2c(C)c2c1ccc1ccccc12 | – | 5860 nM (active)
C[C@]12CC[C@@H]3c4ccc(O)cc4CC[C@H]3[C@@H]1CCC2=O | – | 5.08 nM (active)
CC/C(=C(/CC)c1ccc(O)cc1)c1ccc(O)cc1 | – | 0.0429 nM (active)

Test system: turtle Estrogen Receptor (ESR1), gene 101933533
Experiment: ATG_trERa_XSP1: Attagene TRANS-FACTORIAL Multi-Species (XSP1) HepG2 Assay for turtle Estrogen Receptor (ESR1) (AID 2283781)
Method in brief: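 Turtle ERa as a GAL4 chimera in transiently transfected HepG2 cells; reporter mRNA quantified 24 h after dosing by RT-PCR and capillary electrophoresis. 3 nM 6-alpha-fluorotestosterone present; gain of signal versus DMSO.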

Compound | outcome | AC50
CC(C)(c1cc(Br)c(O)c(Br)c1)c1cc(Br)c(O)c(Br)c1 | inactive | –
Cc1c2ccccc2c(C)c2c1ccc1ccccc12 | – | 15700 nM (active)
C[C@]12CC[C@@H]3c4ccc(O)cc4CC[C@H]3[C@@H]1CCC2=O | – | 3.09 nM (active)
CC/C(=C(/CC)c1ccc(O)cc1)c1ccc(O)cc1 | – | 0.0379 nM (active)

Test system: not listed separately
Experiment: ACEA_ER_AUC_viability: ACEA Biosciences xCELLigence Real-Time Cell Analysis on Estrogen Receptor Agonism for Viability (AID 2283782);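 also: continuous compound exposure with impedance area under curve over 80 h; hit means loss of impedance signal meaning reduced cell growth or viability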
Method in brief: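 T47D cells preconditioned in phenol red-free RPMI with charcoal-stripped FBS, then dosed with 8-point 1:4 series from 100 uM (up to 0.5% DMSO). Impedance monitored up to ~80 h; area-under-curve loss versus DMSO taken as viability.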

Compound | outcome | AC50
O=C(OCCCCCCOC(=O)c1ccccc1)c1ccccc1 | inactive | –
O=C(Nc1ccc(Cl)cc1)Nc1ccc(Cl)c(Cl)c1 | – | 18.7 µM (active)
O=C(O)c1ccccc1-n1cc(C(=O)O)c(=O)c2cc(Nc3c(F)cc(F)cc3Cl)c(Cl)cc21 | inactive | –
CCCCCCCCOC(=O)c1cc(O)c(O)c(O)c1 | – | 10 µM (active)
CC(C)(c1cc(Br)c(O)c(Br)c1)c1cc(Br)c(O)c(Br)c1 | – | 73.3 µM (active)
CC[C@@H]1C[C@H](N(Cc2cc(C(F)(F)F)cc(C(F)(F)F)c2)C(C)=O)c2cc(C(F)(F)F)ccc2N1C(=O)OC(C)C | – | 3.79 µM (active)
COc1ccc2cc(S(=O)(=O)N[C@H](CC(=O)N[C@H](Cc3ccc(CN4[C@H](C)CCC[C@@H]4C)cc3)C(=O)N(C)C(C)C)c3ccc4c(c3)OCO4)ccc2c1 | – | 10.8 µM (active)
O=c1ccc2ccccc2o1 | inactive | –
CC(C)(C)c1cc(/C=C2\SC(N)=NC2=O)cc(C(C)(C)C)c1O | – | 31.6 µM (active)
Cc1c2ccccc2c(C)c2c1ccc1ccccc12 | – | 20.1 µM (active)
O=c1[nH]sc2ccccc12 | – | 14.9 µM (active)
CN(C[C@@H](CC[N+]12CCC(C3CCCCC3)(CC1)CC2)c1ccc(Cl)c(Cl)c1)C(=O)c1cc(C(F)(F)F)cc(C(F)(F)F)c1 | – | 10.6 µM (active)
NC(=O)c1nc(-c2cccc(-c3cc(F)ccc3OCC(F)(F)C(F)(F)F)c2)n[nH]1 | – | 94 µM (active)
Oc1ccccc1 | inactive | –
CCCCCCCCCCCCO | – | 68.3 µM (active)
O=C(O)Cn1c(=O)n(Cc2ccc(Br)cc2F)c(=O)c2ccc(Cl)cc21 | inactive | –
CC/C(=C(/CC)c1ccc(O)cc1)c1ccc(O)cc1 | inactive | 50 µM (active)
Clc1ccccc1C(c1ccccc1)(c1ccccc1)n1ccnc1 | – | 27.6 µM (active)
CCCCCCCCOc1ccc(C(=O)c2ccccc2)c(O)c1 | inactive | –
